# Measured values as given in publication PMC5540273 (PLoS ONE, 2017).
# Like-named read-outs stand apart in the source and are kept apart here.
# What was measured:
# Conditions in all cases: n = 1
# [1] = tested on: T1, RSK2(Kin.Dom.2-C-terminal)
# T1 construct: gene RPS6KA3
# [2] = tested on: T2, RSK3(Kin.Dom.1-N-terminal)
# T2 construct: gene RPS6KA2
# [3] = tested on: T3, RSK3(Kin.Dom.2-C-terminal)
# T3 construct: gene RPS6KA2
# [4] = tested on: T4, RSK4(Kin.Dom.1-N-terminal)
# T4 construct: gene RPS6KA6
# [5] = tested on: T5, RSK4(Kin.Dom.2-C-terminal)
# T5 construct: gene RPS6KA6
# S6K1 = tested on: S6K1
# SBK1 = tested on: SBK1
# SGK2 = tested on: SGK2
# SGK3 = tested on: SGK3
# SGK = tested on: SGK
# [6] = concentration: 1 μM, replicates: in singlicate
# 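Further: KINOMEscan kinase panel screen.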
Compound,"%Inh [1, 6]","%Inh [2, 6]","%Inh [3, 6]","%Inh [4, 6]","%Inh [5, 6]",%Inh (S6K1; [6]),%Inh (SBK1; [6]),%Inh (SGK2; [6]),%Inh (SGK3; [6]),%Inh (SGK; [6]),%Inh ([1]; 1 µM),%Inh ([2]; 1 µM),%Inh ([3]; 1 µM),%Inh ([4]; 1 µM),%Inh ([5]; 1 µM),%Inh (S6K1; 1 µM),%Inh (SBK1; 1 µM),%Inh (SGK2; 1 µM),%Inh (SGK3; 1 µM),%Inh (SGK; 1 µM)
CC(C)(C)c1ccc(C(=O)Nc2cn3cc(-c4cccnc4)ccc3n2)cc1,0%,13%,36%,4%,47%,11%,23%,0%,13%,0%,,,,,,,,,,
Cc1ccc(C(=O)Nc2ccc(Nc3ccnc4cc(-c5ccccn5)ccc34)cc2O)cc1.Cl [GW440146],4%,6%,0%,0%,1%,7%,10%,0%,0%,0%,,,,,,,,,,
Cc1nnc(-c2ccc3occ(-c4ccc(S(C)=O)cc4)c3c2)[nH]1 (stereo not drawn),5%,0%,7%,0%,36%,4%,0%,5%,17%,1%,,,,,,,,,,
Cl.NC(=O)c1cccc(Nc2nccc(Nc3ccc(Oc4cccc(Cl)c4)c(Cl)c3)n2)c1 [GW659008],16%,0%,18%,0%,19%,0%,0%,0%,0%,0%,,,,,,,,,,
COc1ccc(CNC(=O)NC2CCN(c3ccnc(Nc4cc(OC)c(OC)c(OC)c4)n3)C2)cc1 (stereo not drawn) [GSK1379748],15%,0%,21%,0%,5%,0%,0%,0%,0%,0%,,,,,,,,,,
CCn1c(-c2cccnc2O)nc2cnccc21 [SB-736715],1%,0%,13%,0%,15%,5%,0%,0%,0%,0%,,,,,,,,,,
O=C(Nc1ccccc1)Nc1cccc(Oc2ccc3nccn3n2)c1,32%,9%,14%,0%,0%,0%,0%,8%,9%,0%,,,,,,,,,,
COc1ccc(Nc2nccc(NCCNC(=O)Nc3ccccc3F)n2)cc1 [GSK1379901],27%,19%,2%,0%,23%,3%,6%,0%,16%,0%,,,,,,,,,,
NC(=O)c1nnc2ccccc2c1N,13%,19%,0%,33%,44%,14%,1%,13%,44%,0%,,,,,,,,,,
Cc1cccc(-c2nc(Nc3ccc4[nH]ncc4c3)c3ccccc3n2)n1 [GW857175],23%,14%,1%,35%,15%,26%,5%,6%,9%,25%,,,,,,,,,,
O=S(=O)(c1ccc(-c2ccnc3[nH]ccc23)cc1)N1CCCC1 [GSK846226],0%,0%,38%,0%,35%,5%,4%,0%,0%,0%,,,,,,,,,,
COC(=O)c1c(-c2ccccc2)c2cc(C(=O)O)ccc2c(=O)n1Cc1ccccc1,0%,0%,0%,0%,5%,0%,0%,25%,5%,23%,,,,,,,,,,
Cl.Oc1ccc(-c2nc(-c3ccccc3)[nH]c2-c2ccncc2)cc1 [SB-428218],0%,0%,8%,0%,32%,14%,0%,0%,0%,7%,,,,,,,,,,
O=C(Nc1ccc2c(c1)OCO2)NC1CCN(c2ccnc(Nc3ccc(F)cc3)n2)C1 (stereo not drawn) [GSK1379724],0%,0%,0%,0%,0%,6%,13%,0%,0%,0%,,,,,,,,,,
O=C1NC(=O)C(N2CCc3ccccc32)=C1c1ccccc1Cl [SB-373598],2%,0%,1%,3%,6%,0%,69%,2%,3%,0%,,,,,,,,,,
CN(C)CCN(C)C(=O)c1cc(-c2ccncc2)c(-c2ccc(Cl)c(O)c2)o1.Cl.Cl [SB-710397],29%,8%,0%,0%,76%,15%,23%,9%,0%,0%,,,,,,,,,,
Fc1cc(Cl)ccc1Nc1ccnc2cc(I)ccc12 [GW551191],32%,0%,0%,0%,87%,4%,19%,4%,0%,8%,,,,,,,,,,
Fc1cc(Cl)ccc1Nc1ccnc2cc(-c3ccc(CN4CCCCC4)o3)ccc12 [GW560116],25%,0%,24%,0%,88%,29%,2%,0%,0%,3%,,,,,,,,,,

Compound,"%Inh [1, 6]","%Inh [2, 6]","%Inh [3, 6]","%Inh [4, 6]","%Inh [5, 6]",%Inh (S6K1; [6]),%Inh (SBK1; [6]),%Inh (SGK2; [6]),%Inh (SGK3; [6]),%Inh (SGK; [6]),%Inh ([1]; 1 µM),%Inh ([2]; 1 µM),%Inh ([3]; 1 µM),%Inh ([4]; 1 µM),%Inh ([5]; 1 µM),%Inh (S6K1; 1 µM),%Inh (SBK1; 1 µM),%Inh (SGK2; 1 µM),%Inh (SGK3; 1 µM),%Inh (SGK; 1 µM)
Cc1ccc(NC(=O)Nc2cccc(C(F)(F)F)c2)cc1 [GSK955403],,,,,,,,,,,0%,7%,27%,0%,23%,2%,0%,7%,0%,22%
CN1C(=O)C(Nc2ccc(Cl)c(C(=O)O)c2)=C(c2ccc(Cl)cc2)C1=O [SB-404290],8%,0%,1%,33%,0%,53%,24%,9%,19%,13%,,,,,,,,,,
Cc1c(O)cccc1Nc1ccnc2ccc(C(F)(F)F)cc12.Cl [GW466413],16%,0%,0%,4%,0%,0%,0%,0%,2%,0%,,,,,,,,,,
Cc1ccc(NC(=O)Nc2cc(C(C)(C)C)nn2-c2ccccc2)cc1 [GSK1014915],0%,18%,11%,0%,44%,10%,7%,8%,0%,0%,,,,,,,,,,
O=C(Nc1n[nH]c2nc(-c3nccs3)c(Br)cc12)C1CCCC1 [SB-742609],0%,0%,0%,0%,1%,19%,12%,0%,0%,7%,,,,,,,,,,
Cc1ccccc1-n1cnc2c(N)ncnc21 [SKF-97510],0%,0%,8%,0%,18%,0%,0%,0%,0%,0%,,,,,,,,,,
Cc1cccc(-c2nc(C)cc(Nc3ccncc3)n2)n1 [GSK257997],22%,0%,0%,0%,0%,1%,4%,0%,6%,0%,,,,,,,,,,
Cl.c1ccc(-c2n[nH]cc2-c2ccnc(-c3ccc(CN4CCOCC4)cc3)c2)nc1 [GW776245],22%,0%,0%,13%,49%,0%,0%,0%,0%,0%,,,,,,,,,,
COc1ccccc1CNC(=O)c1cc(C(=O)c2ccccc2C)c[nH]1 [GSK364507],0%,4%,0%,0%,0%,11%,16%,1%,0%,0%,,,,,,,,,,
COc1ccc(Nc2nccc(-c3cccc(NC(=O)c4cc5cc(F)ccc5[nH]4)c3)n2)cc1 [GSK1229782],0%,1%,0%,0%,24%,16%,18%,0%,0%,6%,,,,,,,,,,
COc1ccc(C2=C(Nc3cccc(C(=O)O)c3)C(=O)NC2=O)cc1 [SB-390765],8%,9%,2%,16%,30%,15%,35%,21%,22%,29%,,,,,,,,,,
Cc1cccc(-c2nc(Nc3ccncc3)c3ccccc3n2)n1 [GW855857],50%,0%,0%,0%,9%,0%,0%,0%,0%,0%,,,,,,,,,,
Cl.O=C(Nc1cccc(-c2nn3ncccc3c2-c2ccnc(Nc3cccnc3)n2)c1)c1c(F)cccc1F [GSK312879],6%,23%,10%,12%,0%,14%,41%,1%,0%,0%,,,,,,,,,,
CS(=O)(=O)c1ccc(-c2c(-c3ncn[nH]3)sc(N3CCOCC3)c2C#N)cc1,0%,0%,98%,0%,100%,10%,0%,0%,24%,0%,,,,,,,,,,
Fc1cccc(COc2nnc(-c3ccc4c(c3)CCO4)o2)c1,35%,0%,22%,0%,8%,0%,0%,0%,0%,0%,,,,,,,,,,
COc1cc2ncnc(Nc3ccc4nc(-c5ccccc5)[nH]c4c3)c2cc1OC.Cl [GW282450],27%,15%,0%,1%,0%,16%,20%,0%,0%,0%,,,,,,,,,,
Cc1cccc(-c2nc(-c3ccc(S(C)(=O)=O)cc3)sc2-c2ccnc(NCCc3ccccc3)c2)c1,0%,5%,0%,0%,0%,0%,0%,2%,0%,0%,,,,,,,,,,
Cc1cc(-c2ccc3c(c2)CC[C@@H](N[C@@H](C)c2ccccc2)C3)cnc1N.Cl [GW412617],47%,15%,0%,23%,0%,4%,17%,0%,0%,2%,,,,,,,,,,
